Results on 1 sequence are retold here after patent US20140271602, “NUCLEOTIDE-SPECIFIC RECOGNITION SEQUENCES FOR DESIGNER TAL EFFECTORS” (THE BROAD INSTITUTE INC., published 2014).

For this assay, the target named is T1, TALE1-HN (CACNA1C site 1 activator) (Xanthomonas (engineered), UniProt P14727 SEQ:1-983).
T1 chain: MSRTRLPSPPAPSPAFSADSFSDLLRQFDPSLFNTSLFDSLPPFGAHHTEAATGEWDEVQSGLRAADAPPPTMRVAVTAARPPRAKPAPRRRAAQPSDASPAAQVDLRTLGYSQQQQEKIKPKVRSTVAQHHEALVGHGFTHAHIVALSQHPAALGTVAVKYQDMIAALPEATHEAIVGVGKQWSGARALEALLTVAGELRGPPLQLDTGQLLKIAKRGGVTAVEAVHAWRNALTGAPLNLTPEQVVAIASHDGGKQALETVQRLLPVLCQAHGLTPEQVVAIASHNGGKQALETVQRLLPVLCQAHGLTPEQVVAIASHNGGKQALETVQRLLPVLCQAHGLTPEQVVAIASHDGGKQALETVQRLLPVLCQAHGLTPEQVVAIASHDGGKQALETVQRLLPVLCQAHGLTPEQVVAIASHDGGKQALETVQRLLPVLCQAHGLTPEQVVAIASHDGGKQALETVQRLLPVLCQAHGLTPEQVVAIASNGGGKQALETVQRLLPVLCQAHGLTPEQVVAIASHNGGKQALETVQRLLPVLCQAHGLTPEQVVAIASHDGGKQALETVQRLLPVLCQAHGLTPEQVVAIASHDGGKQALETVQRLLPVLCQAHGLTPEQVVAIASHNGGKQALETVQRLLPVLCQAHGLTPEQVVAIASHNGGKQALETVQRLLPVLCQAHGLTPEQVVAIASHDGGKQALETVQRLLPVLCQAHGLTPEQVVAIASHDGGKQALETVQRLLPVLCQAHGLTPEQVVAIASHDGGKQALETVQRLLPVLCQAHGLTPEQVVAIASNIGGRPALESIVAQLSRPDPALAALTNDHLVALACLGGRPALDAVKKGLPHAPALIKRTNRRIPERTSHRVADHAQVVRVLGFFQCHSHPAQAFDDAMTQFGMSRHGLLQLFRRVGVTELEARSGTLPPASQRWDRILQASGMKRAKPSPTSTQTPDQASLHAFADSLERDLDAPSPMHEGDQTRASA
Kind of assay: cell_activity; luciferase reporter. As to conditions: tags: VP64, 2A-GFP; dsDNA, one strand shown. Here is the method: TALEs using NN, NK, NH, and HN as the G-targeting RVD were synthesized to target two distinct 18 bp target sites in the human CACNA1C locus. Changes in mRNA are measured using qRT-PCR as described previously. VP64, VP64 transcription activation domain. All results are collected from three independent experiments in HEK 293FT cells. Error bars indicate s.e.m.; n=3. FIG. 19(b) discloses SEQ ID NOS 63 and 62, respectively, in order of appearance.
To determine whether NH and HN are suitable replacements for NN as the G-specific RVD, specificity and activity strength of NN, NK, NH, and HN were directly compared. Two 18 bp targets within the CACNA1C locus in the human genome were chosen and four TALEs for each target were constructed, using NN, NK, NH, or HN as the G-targeting RVD (FIG. 19a). […] For each CACNA1C target site, four luciferase reporters were constructed: wild type genomic target, and wild type target with 2, 4, or all guanines mutated into adenines (FIG. 19a, G-to-A reporters), and compared the activity of each TALE using these reporters (FIG. 19a). […] Thus, focus was placed on the RVDs NN, NK, and NH in subsequent experiments to assess their usefulness in modulating transcription at endogenous human genome targets.
With TCAACCCCTGCCGGCCCA, the binding signal is 30.8 % reduction vs wild-type site.
